# NSD2 HMT inh: inhibitors of human histone methyltransferase NSD2 | O96028 | NSD2 peptide methylation, AlphaScreen, 120 min | inhibition, % at 12.5 µM | 310,000 tested, 0.54% active | AID 743445; in the data active = inhibition above about 50%
# Target sequence (O96028 whole entry, looked up): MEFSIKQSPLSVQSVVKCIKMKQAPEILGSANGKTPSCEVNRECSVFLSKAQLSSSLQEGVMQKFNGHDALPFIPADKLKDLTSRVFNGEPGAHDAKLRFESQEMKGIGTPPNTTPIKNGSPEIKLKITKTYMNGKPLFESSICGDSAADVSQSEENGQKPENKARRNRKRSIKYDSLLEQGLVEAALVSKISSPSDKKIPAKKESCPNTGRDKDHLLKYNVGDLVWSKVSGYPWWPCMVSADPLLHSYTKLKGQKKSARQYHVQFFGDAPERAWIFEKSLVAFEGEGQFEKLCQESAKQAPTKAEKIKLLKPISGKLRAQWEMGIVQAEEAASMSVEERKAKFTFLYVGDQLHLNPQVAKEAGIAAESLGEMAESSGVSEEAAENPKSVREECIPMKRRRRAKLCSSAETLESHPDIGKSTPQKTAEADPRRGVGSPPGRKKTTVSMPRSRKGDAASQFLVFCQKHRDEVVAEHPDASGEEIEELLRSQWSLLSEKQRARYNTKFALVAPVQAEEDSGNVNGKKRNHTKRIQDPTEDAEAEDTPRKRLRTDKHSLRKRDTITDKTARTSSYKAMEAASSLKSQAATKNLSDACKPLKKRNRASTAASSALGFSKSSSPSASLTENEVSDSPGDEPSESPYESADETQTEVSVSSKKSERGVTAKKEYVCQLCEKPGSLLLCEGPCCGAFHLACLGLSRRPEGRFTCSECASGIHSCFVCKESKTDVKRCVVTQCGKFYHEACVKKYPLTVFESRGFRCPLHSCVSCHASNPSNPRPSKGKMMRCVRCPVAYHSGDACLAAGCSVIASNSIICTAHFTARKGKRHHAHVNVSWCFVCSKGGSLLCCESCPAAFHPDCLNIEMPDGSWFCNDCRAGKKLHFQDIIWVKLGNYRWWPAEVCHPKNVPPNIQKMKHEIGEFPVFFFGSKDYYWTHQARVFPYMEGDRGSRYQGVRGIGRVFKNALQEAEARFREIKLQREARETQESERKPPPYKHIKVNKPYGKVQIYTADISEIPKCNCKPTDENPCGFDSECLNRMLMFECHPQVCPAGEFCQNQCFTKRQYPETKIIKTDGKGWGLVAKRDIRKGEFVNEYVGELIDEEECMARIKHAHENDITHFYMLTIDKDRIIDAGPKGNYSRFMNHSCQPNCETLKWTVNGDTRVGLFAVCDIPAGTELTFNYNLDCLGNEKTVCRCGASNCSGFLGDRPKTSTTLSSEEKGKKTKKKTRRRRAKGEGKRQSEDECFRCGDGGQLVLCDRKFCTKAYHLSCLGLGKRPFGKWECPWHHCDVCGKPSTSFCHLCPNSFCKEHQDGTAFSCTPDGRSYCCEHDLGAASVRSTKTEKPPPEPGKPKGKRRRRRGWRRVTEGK
# N-glyco inh: N-linked glycosylation inhibition | D54 ERlucT glycosylation luciferase reporter, 24 h; percent of 100 nM tunicamycin response | reporter increase, % at 12.5 µM | 360,000 tested, 0.23% active;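 active = mean luciferase reporter signal, scaled so untreated is 0 and the glycosylation-blocking control 100, at or above a set limit in every replicate; inconclusive = mean reaches the limit but not every replicate does; inactive = mean below the limit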;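 note: luciferase carries N-glycosylation sites so blocking glycosylation raises the light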
# PAX8 reporter: inhibitors of PAX8 transcriptional activity in RMG-I cells; 360,000 tested, 1.2% active; inhibition, % at 12.6 µM; RMG-I TPO-luciferase reporter, SteadyGlo, 24 h; AID 652154;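 active = mean replicate inhibition at least 60% with every replicate also reaching 60%; inconclusive = only one of the two criteria is met; inactive = mean below 60% and not all replicates reaching 60%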;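 note: luciferase light reporting Pax8 driven TPO promoter activity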
# Env fusion inh: HIV envelope-mediated fusion inhibition; 360,000 tested, 1.1% active; inhibition, % at 12.3 µM; HeLa-JRFL Env/CEM21 cell fusion, luciferase;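 active = mean replicate inhibition score of at least 50 and every replicate individually at or above 50; inconclusive = only one of the two criteria met; inactive = mean below 50 and not all replicates reaching 50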
# Shn3 inh set2: inhibitors of Schnurri-3 3'UTR reporter in osteoblasts | Clone20 osteoblast Shn3 3'UTR firefly luciferase, 24 h | 360,000 tested, 0.52% active | inhibition, % at 12.5 µM;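 active = mean inhibition of at least 75% with every replicate also reaching 75%; inconclusive = mean inhibition at least 75% but some replicate below; inactive = mean inhibition below 75%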
# LMP1 NFkB inh: Epstein-Barr LMP1 NF-kappaB reporter inhibition; LMP1-induced NF-kappaB luciferase reporter cells, luminescence; inhibition, % at 12.5 µM; 350,000 tested, 0.69% active; in the data active = inhibition above about 41%; inconclusive = no clear call, values can overlap the other calls
# A number is an active result; – = inactive; ? = inconclusive; · = no result shown; [ ] = another dose, or the depositor's remark. Most compounds without a hit are left out; they make up all but 2.8% or so of the library.
SMILES,NSD2 HMT inh,N-glyco inh,PAX8 reporter,Env fusion inh,Shn3 inh set2,LMP1 NFkB inh
COc1ccc([C@@H]2[C@@H]3C(=O)N(C(C)(C)C)C(=O)[C@@H]3[C@]3(Cc4ccccc4)C(=O)N(c4ccc(OC)cc4)C(=O)N23)cc1,·,–,–,–,–,–
C[C@@H]1CCCCO[C@H](CN(C)C(=O)C2CCCCC2)[C@H](C)CN([C@@H](C)CO)C(=O)c2cc(NC(=O)Nc3ccc(F)cc3)ccc2O1,·,·,–,–,·,·
Cc1ccc2nc(-c3ccco3)c(Nc3ccccc3)n2c1,–,–,·,·,–,–
Cc1cc(N2CCN(c3cccc(C(F)(F)F)c3)CC2)n2ncnc2n1,–,–,·,·,–,–
CC1(C)CC(=O)C(CC2=C(O)CC(C)(C)CC2=O)=C(O)C1,–,–,·,–,–,66
CCn1c2ccccc2c2cc(CNCc3ccc(OC)cc3OC)ccc21,–,–,–,56,–,–
CN(Cc1ccccc1C#N)S(=O)(=O)c1cccs1,–,–,–,–,–,–
C/C(=N\NC(=O)CCC(=O)O)c1c(-c2ccccc2)c2cc(Br)ccc2[nH]c1=O,–,–,–,–,–,–
CCn1c2ccccc2c2cc(NC(=O)COc3ccc(OC)cc3)ccc21,–,–,–,–,–,–
CC(=O)N1c2ccc(S(=O)(=O)N3CCC(C(=O)Nc4cc(C)cc(C)c4)CC3)cc2CC1C (stereo not given),–,–,–,–,–,–
O=S(=O)(c1ccc2c(c1)OCCO2)N1CCN(c2ncnc3sccc23)CC1,–,–,–,–,89,–
C/C(=N/NS(=O)(=O)c1ccc(CC(C)C)cc1)c1ccncc1,–,–,–,64.8,87.4,–
CC[C@@]1(C(=O)OC)N[C@H](CN(C)C(=O)COc2ccccc2)[C@@H]2C(=O)N(Cc3ccccc3)C(=O)[C@@H]21,·,–,–,69,–,–
O=C(CSc1c2c(nc3ccc(Cl)cc13)CCCC2)N1CCN(C(=O)c2ccco2)CC1,–,41,–,–,93,–
COc1ccc(Cn2c(SCc3cc(C)ccc3C)nc3cc(OC)c(OC)cc3c2=N)cc1,·,–,·,–,95.9,?
C[C@H](CO)N1C[C@H](C)[C@H](CN(C)C(=O)C2CCCCC2)OCCCC[C@H](C)Oc2ccc(NC(=O)Nc3ccc(F)cc3)cc2C1=O,·,·,74.4,–,·,·
O=C(C[n+]1cc(-c2ccc(Cl)cc2)n2c1CCCCC2)c1ccccc1,–,–,93,–,–,–
O=C(Nc1cccc(Cl)c1Cl)C1CC(=O)N(c2ccc(Br)cc2)C1 (stereo not given),–,–,·,–,87,–
O=S(=O)(c1ccccc1)N1CCC(O)(CSc2ccc(Cl)cc2)CC1,–,–,·,61.1,–,–
C[C@@H]1CCCCO[C@H](CN(C)S(=O)(=O)c2ccccc2)[C@H](C)CN([C@@H](C)CO)C(=O)c2cc(NC(=O)Nc3ccc(C(F)(F)F)cc3)ccc2O1,·,·,64.0,–,·,·
CCCNC(=O)N1[C@H](C#N)[C@H](c2ccc(-c3cccnc3)cc2)[C@@H]1CO,·,·,–,64[16.7 µM],·,·
C/C=C/c1ccc2c(c1)O[C@@H](CN(C)C(=O)c1ccccc1F)[C@@H](C)CN([C@@H](C)CO)S2(=O)=O,·,·,·,–,·,·
CCC(=O)N1CC2(C1)CN(Cc1ccc(Cl)cc1)[C@@H](CO)c1[nH]c3cc(OC)ccc3c12,·,·,·,–,·,·
COc1ccc(CCNC(=O)C2CCN(Cc3nc(-c4ccc(Cl)cc4)oc3C)CC2)cc1OC,·,–,–,–,–,–
Nc1nc(=S)[nH]c2c1C1(CCCCC1)Cc1ccccc1-2,–,–,–,·,90,–
SMILES,NSD2 HMT inh,N-glyco inh,PAX8 reporter,Env fusion inh,Shn3 inh set2,LMP1 NFkB inh
Oc1cc(Nc2ccccc2)cc2cccnc12,·,38,96,–,94,–
COc1ccc(-n2c(SCC(=O)Nc3ccc4c(c3)OCO4)nc3c(c2=O)SCC3)cc1,·,–,–,–,–,76
CO[C@H]1CN(C)C(=O)c2ccc(NC(=O)Cc3ccccc3)cc2OC[C@@H](C)NC[C@@H]1C,·,·,–,–,·,·
COc1cc(-c2cc(NC(C)=O)c3ncc(-c4cc(OC)c(OC)c(OC)c4)n3c2)cc(OC)c1OC,–,–,–,–,–,·
CN1C=C/C(=C\c2cc[n+](C)c3ccccc23)c2ccccc21,·,–,97.3,–,–,–
C[C@H]1CN([C@@H](C)CO)C(=O)Cc2cc(NC(=O)Nc3ccc(C(F)(F)F)cc3)ccc2O[C@H]1CN(C)C(=O)Nc1cccc2ccccc12,·,·,–,–,·,·
Brc1ccccc1CN1CCN(Cc2c[nH]c3ccccc23)CC1,–,·,63.0,–,·,·
COc1ccc(/C=C/C(=O)c2ccc3c(c2)OCO3)cc1OC,–,–,–,·,–,–
C[C@@H]1CCCCO[C@@H](CN(C)C(=O)Nc2cccc3ccccc23)[C@H](C)CN([C@H](C)CO)C(=O)c2cc(NS(=O)(=O)c3ccc(Cl)cc3)ccc2O1,·,·,94,–,·,·
Cc1ccc(-n2c(Cl)c(Cl)nc(Cl)c2=O)cc1,·,–,·,·,96,72
CCOc1ncccc1C(=O)N1CCN(C(=O)c2ccccc2)CC1,–,–,–,–,–,–
COc1cc(O)c(C(C)=O)c2c1C=CC(C)(C)O2,·,–,·,·,–,–
CC1CCCCC1NC(=O)CN1C(=O)CSc2cc(S(=O)(=O)N3CCCCCC3)ccc21 (stereo not given),–,–,85,·,–,–
CCC(=O)N1[C@@H]2CN(C(=O)Nc3ccccc3Cl)c3ccccc3[C@@H]2[C@@H]1CO,·,·,–,·,·,·
Cc1sc(NC(=O)Cc2ccc3c(c2)OCO3)nc1-c1ccc2c(c1)CCN2C(=O)c1ccccc1F,–,–,–,74,–,–
COc1cnn(-c2ccc(C)cc2)c(=O)c1SCc1ccccc1,–,–,·,·,–,47
COc1ccccc1-c1nnc(NC(=O)CCS(=O)(=O)c2ccc(F)cc2)o1,–,–,73.6,–,–,–
COc1ccc(C)cc1NC(=O)CCNS(=O)(=O)c1ccc2c(c1)CC(C)N2C(C)=O (stereo not given),–,–,–,79.0,–,–
Cc1noc(C)c1NC(=O)N(C)C[C@H]1OCCCC[C@@H](C)Oc2ccc(NS(=O)(=O)c3ccc(F)cc3)cc2C(=O)N([C@H](C)CO)C[C@H]1C,·,·,–,–,·,·
Cc1ccc(NC(=O)CN2C(=O)N/C(=C\c3cccn3-c3cccc(C(=O)O)c3)C2=O)cc1,–,–,·,·,–,–
Cc1ccc(S(=O)(=O)Nc2cccc3c2O[C@H](CN(C)C(=O)Nc2ccc(C(F)(F)F)cc2)[C@H](C)CN([C@H](C)CO)C3=O)cc1,·,·,–,–,·,·
CCC12C(=O)C(CC)(C(c3ccccc3)=C1c1ccccc1)[C@@H]1C(=O)N(c3ccc(C)cc3)C(=O)C12 (stereo not given in full),–,–,–,92,–,–

# Bioassay records from PubChem.
